Screening results from PubChem BioAssay.
An excerpt weighted towards active compounds, which were near 12% of everything screened.
USP17 block: inhibitors of human USP17 deubiquitinase; 47,000 tested, 6.5% active; inhibition, % at 50 µM; purified USP17, Ub-rhodamine cleavage fluorescence, 3 h
USP30 block: blocks human USP30 ubiquitin-rhodamine cleavage; 47,000 tested, 5.3% active; purified USP30, Ub-rhodamine cleavage fluorescence; AID 1645860; inhibition, % at 25 µM
USP28 inh: inhibitors of human USP28 deubiquitinase. Q96RU2. AID 1645857. 47,000 tested, 3% active. inhibition, % at 25 µM. purified USP28, Ub-rhodamine cleavage fluorescence, 30 min
OTUD3 inh: human OTUD3 deubiquitinase inhibition. Q5T2D3. purified OTUD3, Ub-rhodamine fluorescence, 2 h. inhibition, % at 25 µM. 47,000 tested, 0.7% active
Target sequence (Q5T2D3 whole entry, looked up): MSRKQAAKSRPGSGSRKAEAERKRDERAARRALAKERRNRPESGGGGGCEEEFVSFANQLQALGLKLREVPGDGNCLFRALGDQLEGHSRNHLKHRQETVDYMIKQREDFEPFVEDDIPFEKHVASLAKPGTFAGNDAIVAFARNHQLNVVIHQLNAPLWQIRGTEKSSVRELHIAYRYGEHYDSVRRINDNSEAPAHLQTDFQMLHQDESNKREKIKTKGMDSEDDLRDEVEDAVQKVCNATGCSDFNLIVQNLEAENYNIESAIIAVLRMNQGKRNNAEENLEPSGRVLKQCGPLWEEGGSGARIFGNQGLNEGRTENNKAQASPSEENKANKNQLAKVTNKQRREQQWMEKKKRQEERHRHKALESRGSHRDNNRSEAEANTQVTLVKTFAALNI
Hits are given with their value; – = inactive; · = not tested or not shown. Rule as the data show it: active = inhibition above about 30%; inactive = the rest.

SMILES	USP17 block	USP30 block	USP28 inh	OTUD3 inh
O=c1oc2c3c(c(Cl)cc2c2c1CCCC2)OCN(CCc1ccc(F)cc1)C3	43	–	–	–
COc1ccc(OC)c(NC(=O)CNC(=O)c2cc3c(OC)cccc3[nH]2)c1	64	–	–	–
COc1cc(/C=C/C23NC(=O)CN2c2ccccc2C3(C)C)ccc1OCc1ccccc1 (stereo unspecified)	·	–	–	–
COc1cccc2[nH]c(C(=O)NCC(=O)Nc3ccc4c(c3)OCO4)cc12	40	–	–	–
NC(=O)c1nc(-c2cccnc2)nc2c1[nH]c(=O)n2-c1ccc2c(c1)OCO2	46	–	53	48
Cc1ccc(CNC(=O)N2CCC(c3nc(C(=O)N(C)C)c(C)o3)CC2)cc1	–	31	–	–
COCCN1CCS(=O)(=O)c2c(Cl)c(F)nc(Oc3ccc(OC)cc3)c21	–	–	–	–
O=C(CC(c1cccc(F)c1)n1cccc1)NCc1ccc(Cl)cc1 (stereo unspecified)	–	37.8	–	–
COc1ccc(-c2nc(NC(=O)Cc3ccccc3OC)sc2C)cc1	–	–	–	–
Cc1ccc(NC(=O)COc2ccccc2/C=C2/NC(=O)N(Cc3ccc(F)cc3)C2=O)cc1	–	45.2	39.3	–
Cc1cccc(NC(=O)N2CCC3(CC2)COCCN(c2ncccn2)C3)c1	–	–	–	–
Cc1ccc(S(=O)(=O)c2cnc3ccc(F)cc3c2N2CCCC2)cc1	–	37	–	–
Cc1ccc(C(=O)N2CCC3(CC2)OC(=O)Nc2ccccc23)cc1	–	–	–	–
CC(C)Nc1nc(-c2ccccc2)nnc1-c1ccccc1	–	31	–	–
CS(=O)(=O)N1CCN(c2ccc(NC(=O)COc3ccccc3)cc2)CC1	–	–	–	–
Cc1nc2cc(N3CC(C(=O)Nc4ccccc4C)CC3=O)ccc2o1 (stereo unspecified)	–	–	–	–
CCCC(=O)N1CCC2(CC1)Nc1ccccc1NC2=O	69.8	–	–	–
CCN(CC)c1ncc2c(n1)CCC(C(=O)N1CCCC1)C2 (stereo unspecified)	–	–	45	–
O=C(c1cccnn1)N1CCCCC1c1ncc(Cc2ccc(F)cc2)o1 (stereo unspecified)	–	–	–	–
O=C(CN1CCOCC1)Nc1nc(-c2ccc3c(c2)CCN3C(=O)c2ccccc2F)cs1	30	–	–	–
COc1ccc(/C=C/C(=O)N2CCCc3ccccc32)cc1OC	–	–	–	–
O=C(Nc1ccccc1Oc1ccccc1)C(c1ccccc1)c1ccccc1	–	37	–	–
CC(C)N1CCC[C@H]1c1nc(-c2ccc(N3CCOCC3)nc2)no1	–	–	–	–
O=C(Nc1ccc2c(c1)CCN2S(=O)(=O)c1ccccc1)Nc1ccc(F)cc1F	–	–	43	–
C/C=C\C=C\C1OC(O)([C@H](CC)C(=O)NC/C=C/C=C(\C)[C@@H](OC)[C@@H](C)[C@H](O)[C@@H](O)\C=C/C=C/C=C/C=C(\C)C(O)=C2C(=O)CCN(C)C2=O)CC(O)C1(C)C (stereo partly specified)	–	–	–	–
SMILES	USP17 block	USP30 block	USP28 inh	OTUD3 inh
O=C(Cc1ccccc1O)N1CCc2nc3ccccc3c(=O)n2CC1	–	–	–	–
O=c1[nH]c2cc(-c3noc(-c4ccncc4)n3)ccc2n1C1CCCC1	–	–	–	–
COCCCNC(=O)c1ccc(N2CCOc3ccc(Cl)cc32)s1	–	–	–	–
COc1cccc(CNc2cc(C(C)C)nc3nc(-c4cccnc4)nn23)c1	35	–	–	–
O=C(Nc1ccc(Cl)cc1)c1cccc(OCc2ccccc2)c1	–	–	–	–
Cc1nn(-c2ccccc2)c2[nH]c(=O)c(CNc3ccccc3)cc12	–	–	–	–
Cc1ccc2c(c1)-c1onc(C(=O)NCCc3c[nH]c4ccccc34)c1CO2	33	–	–	–
COc1ccc(S(=O)(=O)Nc2ccc3nn(C)cc3c2)cc1	34	–	–	–
Cc1ccc(NC(=O)N2CCC(c3nc(C(=O)N(C)C)c(C)o3)CC2)cc1Cl	–	–	–	–
COc1ccc(-c2nc(SCC(=O)Nc3ccc(Cl)cc3F)n[nH]2)cc1	59.0	33.2	–	–
COc1ccc(CN2CCc3nc4ccccc4n3CC2)cc1	–	–	–	–
Cc1cc2c(cc1S(=O)(=O)CCC(=O)N1CCc3ccccc31)OCC(=O)N2	–	–	–	–
CCOC(=O)c1ccc(NC(=O)N2CCC3(CC2)N=C(c2ccc(C(C)(C)C)cc2)C(=O)N3)cc1	–	–	–	–
Cc1cc2oc(=O)cc(COC(=O)c3ccc4[nH]c(C)c(C)c4c3)c2cc1Cl	45.9	–	–	–
O=C(CN1CCc2[nH]c3c(F)c(Cl)ccc3c(=O)c2C1)NCc1ccc2c(c1)OCO2	46	32	–	–
Cc1ccc(CS(=O)Cc2ccc(C(=O)NCc3ccc4c(c3)OCO4)o2)cc1 (stereo unspecified)	–	–	–	–
O=C(NCc1ccc(N2CCOCC2)nc1)c1ccc(F)c(F)c1	–	–	–	–
Cc1cccc(-c2nnc(SCC(=O)Nc3ccc4[nH]c(=O)[nH]c4c3)n2C)c1	–	–	–	–
CCc1ccc(C(=O)Nc2ccc(OC)c(OC)c2)cc1	–	–	–	–
COCc1cc(=O)n2c(n1)N(Cc1cccc(C#N)c1)CC2	–	–	–	–
O=C(CC1CCC2(CCNCC2)CC1)Nc1cccc(S(=O)(=O)N2CCOCC2)c1	–	–	–	–
O=c1oc(-c2cccs2)ns1	–	–	–	–
COc1ccc(NC(=O)COc2ccc3ccc(=O)oc3c2)cc1	56.9	–	–	–
Cc1ccc(S(=O)(=O)N2CCc3ccc(NC(=O)Nc4cccc(C)c4)cc32)cc1	–	–	–	–
COc1ccc(CC(=O)NCc2cc(-c3ccc(Cl)cc3)on2)cc1	–	–	–	–
SMILES	USP17 block	USP30 block	USP28 inh	OTUD3 inh
COc1ccc(C(=O)Nc2n[nH]c(C)c2-c2cccc(C)c2)c(OC)c1	–	72	34	–
O=S(=O)(c1ccccc1)N1CCC2(CC1)NCCN=C2NC1CCCCC1	–	–	–	–
O=C(NCCc1nc2ccccc2n1CCOc1ccccc1Cl)C1CCCCC1	64	55	30	–
COc1ccc(Cl)c2sc(N3CCN(C(=O)c4ccn(C)n4)CC3)nc12	47	–	–	–
CNC(=O)[C@@H]1C[C@@H]2CN(CC3CC3)CCN2[C@@]12C(=O)Nc1ccccc12	–	–	–	–
Cc1ccc(CN2Cc3cc4ccccc4nc3OC2=O)o1	42	–	–	–
Cc1cc(C)c2c(N)c(C(=O)Nc3ccccc3Br)sc2n1	77.3	·	·	–
COCC(=O)N1CCC(n2c(C3CC3)nc3sc(C)c(C)c3c2=O)CC1	–	–	–	–
COCCCn1c(C(N)=O)cc2c(=O)n3cccc(C)c3nc21	40	–	–	–
COc1ccc2nc(N(Cc3ccncc3)C(=O)c3ccccc3)sc2c1	–	–	–	–
CCc1nc2c(NS(=O)(=O)c3ccc(F)cc3)cccn2n1	–	–	–	–
Cc1ccc(NC(=O)N2CCC(c3nc4ncccc4[nH]3)CC2)cc1	–	·	·	–
COc1ccc(OC)c(-c2cn3ccn(-c4ccc5c(c4)CCC5)c(=O)c3n2)c1	·	51	–	–
